Bioassay records: PubChem BioAssay, National Center for Advancing Translational Sciences (NCATS)
Anesthetic bind – candidate novel general anesthetic via apoferritin binding | actives 0.074% (n = 350,000) | apoferritin/1-aminoanthracene competitive binding, fluorescence | P02791 | Potency, µM (doses to about 77.5 µM), without a hit: at the top dose activity change, negative = displacement, usual class: inhibitors; further: on the % scale 0 is the no-effect control and ±100 the full control effect; nearly all actives have a fitted effect of over 20% in size
Target sequence (P02791 2-175 limits assumed): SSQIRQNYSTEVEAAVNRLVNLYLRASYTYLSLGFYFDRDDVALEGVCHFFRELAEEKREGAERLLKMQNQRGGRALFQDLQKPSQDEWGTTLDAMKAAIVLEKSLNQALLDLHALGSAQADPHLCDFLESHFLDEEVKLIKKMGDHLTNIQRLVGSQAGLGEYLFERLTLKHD
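Apoferritin-based anesthetic binding model; compound displacement of fluorescent 1-AMA measured as endpoint fluorescence after 10 minutes at room temperature, scaled to free-ligand and complex controls.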
Epigenetic derep – regulators of epigenetic silencing causing reporter derepression in mouse cells; murine LDR cells, GFP reporter derepression, 30 h; Potency, µM (top dose mostly 53.9 µM), inactives show top-dose GFP activation, usual class: activators; actives 0.2% (n = 280,000); AID 1865; further: % of control where 0% means no effect; nearly all actives have a fitted effect of over 60% in size
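Murine LDR cells carrying a silenced, genomically integrated CMV-driven GFP reporter were exposed to compound for 30 hours at 37 C. After PBS washes, GFP-positive cells (20–120 um objects) were counted by laser-scanning microplate cytometry.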
HTT aggregate – reduces HttQ103-GFP aggregates in PC12 cells; actives 1.1% (n = 220,000); PC12 HttQ103-GFP aggregates, Acumen cytometry, 40 h; Potency, µM (doses to about 46.1 µM), for the others: at the highest dose activity change, negative = inhibition, hits mostly inhibitors; AID 1688; further: on the % scale 0 is the no-effect control and ±100 the full control effect; nearly all actives have a fitted effect of over 60% in size
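Inducible Q103 Huntingtin exon 1–GFP PC12 line, 1500 cells/well in phenol red free DMEM with 5% equine and 5% calf serum. Tebufenozide 100 nM induced expression; compounds titrated; aggregates quantified by cytometry.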
PINK1 expr mod – changes PINK1 expression | PINK1 immunofluorescence, high-content cytometry, 24 h | Potency, µM (titrated, usually from 76.6 µM), without a hit: top-dose activation (PINK1 increase), hits mostly activators | actives 0.2% (n = 410,000); active means well fitted activation curve with a large enough effect; inconclusive means small, poorly fitted or top-dose-only effect; cell line not stated here; further: % of control where 0% means no effect; nearly all actives have a fitted effect of over 65% in size
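PINK1 protein, normally rapidly degraded, was detected by immunofluorescence after 24 hour compound treatment of a stable cell line. Titration data (5 concentrations) came from laser-scanning cytometry, with CCCP-treated wells as controls.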
TSG101-PTAP inh – blocks PTAP/TSG101 interaction to inhibit HIV-1 budding; Q99816; 340,000 tested, under 10 active; Fluorescence polarization, FITC-PTAP peptide / Tsg101 binding; Potency, µM (series often up to 115 µM), without a hit: at the top dose activity change, negative = inhibition, hits mostly inhibitors; active means well fitted inhibition curve with a large enough effect in the main read-out, with a control signal flat, not every such curve was filed as active; inconclusive means small, poorly fitted or top-dose-only effect, or effect the other way, or a change in a side signal; inactive means no such curve, though single readings can be large or run the other way; further: % of control where 0% means no effect
Target sequence (Q99816 whole entry, looked up): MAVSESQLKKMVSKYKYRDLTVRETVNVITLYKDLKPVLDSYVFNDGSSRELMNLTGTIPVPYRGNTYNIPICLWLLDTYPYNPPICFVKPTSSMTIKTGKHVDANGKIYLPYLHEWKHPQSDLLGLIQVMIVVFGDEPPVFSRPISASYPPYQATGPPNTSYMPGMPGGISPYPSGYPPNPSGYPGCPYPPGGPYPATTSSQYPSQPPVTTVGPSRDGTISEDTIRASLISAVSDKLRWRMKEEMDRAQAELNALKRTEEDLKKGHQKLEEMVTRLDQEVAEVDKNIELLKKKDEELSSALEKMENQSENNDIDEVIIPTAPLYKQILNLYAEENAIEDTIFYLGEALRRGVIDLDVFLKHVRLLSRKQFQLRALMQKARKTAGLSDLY
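Fluorescence anisotropy tracks displacement of a FITC-tagged PTAP peptide (50 nM) from the Tsg101 binding domain (10 uM), following a 20 min room-temperature incubation at pH 7.5.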
HTT cytoprotect – protects HTT-Q103 PC12 cells, measured by ATP; PC12 HTT-Q103 induced, cytoprotection, ATP luminescence, 40 h; Potency, µM (series often up to 56.4 µM), for the others: cytoprotection (ATP increase), most hits filed as activators; actives 0.14% (n = 230,000); AID 1471; further: % of control where 0% means no effect; nearly all actives have a fitted effect of over 45% in size
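Readout: ATPlite luminescence (ATP level). Model: stable PC12, inducible Htt exon1 Q103-GFP. Inducer: tebufenozide, 100 nM final. Compounds: dose series. No G418 in medium.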
An asterisk follows results filed as active; u = inconclusive; x = no result given; [ ] = another dose, or the depositor's remark. This is one part of a sample in which hits are shown more often than they occur. Unless noted, the call rests on the fitted dose curve; in most records, active means well fitted curve in the direction sought with a large enough effect; inconclusive means small, poorly fitted or top-dose-only effect, or another doubt; inactive means no such curve, though single readings can be large; an effect the other way counts as inactive or inconclusive. Potency means the concentration at half of the fitted maximal effect.

SMILES	Anesthetic bind	Epigenetic derep	HTT aggregate	PINK1 expr mod	TSG101-PTAP inh	HTT cytoprotect
CC(=O)NC1=C(Nc2ccc(N(C)C)cc2)C(=O)c2ccccc2C1=O	-4.5%	x	x	-1.0%	-0.8%	x
COc1ccc(N(C)S(=O)(=O)c2cccc(C(=O)Nc3nc4ccccc4[nH]3)c2)cc1	-6.7%	-0.2%	u	0.5%	1.0%	x
Cc1cc(C)n(-c2nc(C)nc(N)n2)n1	9.1%	-2.1%	0.794µM*	0.2%	2.2%	7.1%
COc1ccc2c(c1)CCc1cnc(-n3ncc(C(=O)NCC(C)(C)CN(C)C)c3C)nc1-2	x	x	x	-0.5%	x	x
COc1ccccc1N=c1oc2cc(O)ccc2cc1C(N)=O	260.8%	-1.1%	u	-0.3%	-0.2%	-44.4%
COCc1ccc([C@@H]2C[C@H]3CN(Cc4ccccc4C)C(=O)[C@]34CCCN24)o1	-9.0%	2.9%	4.47µM*	0.4%	-2.9%	-147.4%
Cc1ccc(C(C(=O)NC2CCCCC2)N(Cc2ccccc2)C(=O)Cc2c[nH]c3ccccc23)o1 (centres undefined)	0.9%	-1.1%	20µM*	9.7%	-7.0%	17.5%[10 µM]
CN1C(=O)C(N=Nc2ccc([N+](=O)[O-])cc2)SC1=S (centres undefined)	x	x	x	44.7µM*	2.9%	x
Cc1cc(=O)c(C(=O)N(C)CCc2ccccn2)c2n1-c1ccccc1SC(c1ccsc1)C2 (centres undefined)	x	x	x	-0.4%	x	x
COc1ccccc1-c1cc2c(c(OC)c1)OCCN(CCC(C)c1ccc(C)o1)C2 (centres undefined)	x	x	x	1.0%	x	x
Nc1nc(-c2ccccc2)c(-c2ccccc2)n1N	-14.1%	x	x	0.2%	0.3%	x
Cc1ccc(Cl)cc1N1CCN(C(=O)CSc2nnc3n2C(C)(C)Cc2ccccc2-3)CC1	-4.8%	0.0%	7.94µM*	-0.9%	-1.9%	u
O=C(O)CSc1cccc2cccnc12	3.5%	17.8µM*	27.1%	1.8%	-4.8%	-9.6%
CCCOCc1cc(CN2CCN(c3ccccc3OC)CC2)c(O)c2ncccc12	u	3.55µM*	x	3.2%	x	x
CCN1CCN(C2=CC3=CC(=C(C#N)C#N)CCC3CC2)CC1 (centres undefined)	-11.2%	1.41µM*	2.82µM*	u	u	x
Cc1cc(C)c(S(=O)(=O)/N=C2/C=C(Sc3ncn[nH]3)C(=O)c3ccccc32)cc1C	-15.5%	-1.8%	3.55µM*	1.4%	14.9%	-98.3%[10 µM]
Cc1c(C(=O)N2CCCCC2c2cccnc2)sc2ncnc(NCc3cccs3)c12 (centres undefined)	x	x	x	3.6%	x	x
N#CC(C#N)=C1C=C2C=C(N3CCOCC3)CCC2CC1 (centres undefined)	-10.1%	10µM*	1.26µM*	15.8µM*	u	7.9%[10 µM]
Cc1ccc(N/N=C(\C#N)C(=O)c2ccsc2)cc1	3.0%	1.6%	-7.5%[9.22 µM]	u	-14.8%	-3.1%[10 µM]
O=C(NCC1Cc2cc(-c3cnc4ccccc4c3)cc(F)c2O1)c1cnsn1 (centres undefined)	x	x	x	9.3%	x	x
CC(I)CCC(C)[n+]1cccc(I)c1 (centres undefined)	x	x	x	-0.7%	x	x
c1ccc(N=c2nc(-c3ccccc3)n(-c3ccccc3)s2)cc1	x	x	x	15.8µM*	x	x
Cc1ccc(S(=O)(=O)NCc2ccncc2)cc1	-11.0%	0.0%	3.55µM*	1.0%	-0.1%	-6.4%
CCOc1ccc(Br)cc1/C(C)=N\NC1=NCCN1	-18.5%	0.1%	12.6µM*	1.0%	-1.1%	-7.9%
COc1ccc(C2=NOC(C(=O)NCc3ccco3)C2)cc1 (centres undefined)	-10.5%	-1.0%	-14.4%	26.6%[38.3 µM]	-5.0%	-67.6%
Cc1nc(CC(=O)NCC2Cc3cc(F)cc(-c4ccc(F)c(C)c4)c3O2)cs1 (centres undefined)	x	x	x	-0.5%	x	x
COc1ccc(Nc2nc3ccccc3nc2NS(=O)(=O)c2cccs2)cc1	-3.4%	-0.9%	22.4µM*	-1.0%	-5.7%	-39.2%
CC(C)c1ccc(Nc2ncnc3c2c(-c2ccccc2)cn3-c2ccccc2)cc1	-10.0%	1.2%	x	1.7%	x	x
